According to PubChem BioAssay AID687001 (Broad Institute, 2013):
Potency and affinity values are given separately. Activity calls are given as the source filed them.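 The calls were made as follows: active = signal-lowering compounds whose fitted half-maximal concentration is at or below twice the top tested dose in every run; inconclusive = runs disagree, flat 30 to 70% inhibition, or poor curve fit; inactive = the rest.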

Molecular target: Protein S100-A4 (Homo sapiens) (UniProt P26447)
Test: S100A4-myosin IIA binding inhibitor potency, dose response, biochemical, fluorescence polarization, cherry-picked hits (AID 687001)
Settings: FP, S100A4/TAMRA-myosin IIA peptide binding; series mostly up to 11 µM

Sequence of Protein S100-A4 (Homo sapiens) (P26447 whole entry, looked up): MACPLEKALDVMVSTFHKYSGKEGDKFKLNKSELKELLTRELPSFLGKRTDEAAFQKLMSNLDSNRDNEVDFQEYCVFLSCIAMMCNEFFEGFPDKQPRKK

outcome, inactive:
CCNC(=O)NC(=O)CSc1cccc(C(F)(F)F)c1
Nc1nnc(COc2ccc(Br)cc2Br)s1
C[C@@H]1CN([C@@H](C)CO)C(=O)c2cccc(NC(=O)Nc3cccc4ccccc34)c2O[C@H]1CN(C)C(=O)Nc1ccccc1
Cc1ccc(C)c(N2CCN(S(=O)(=O)c3c(C)[nH]c(C)c3C(=O)N3CCCCC3)CC2)c1
C[C@@H]1CCCCO[C@@H](CN(C)C(=O)C2CCCCC2)[C@@H](C)CN([C@H](C)CO)C(=O)c2cc(NC(=O)CCCCCC(=O)Nc3ccccc3N)ccc2O1
CN1c2ccc(-c3ccccc3)cc2[C@@H]2[C@@H](CCN2C(=O)c2ccccc2)[C@H]1CO
Cc1ccc(C(=O)C2=C(O)C(=O)N(Cc3cccnc3)C2c2cccc([N+](=O)[O-])c2)o1 (stereo not drawn)
C[C@@H]1CN([C@@H](C)CO)C(=O)c2cccc(NC(=O)C3CCOCC3)c2O[C@@H]1CN(C)Cc1ccc(C(=O)Nc2ccccc2N)cc1
CN(CC(=O)Nc1cccc(F)c1)C(=O)c1cccc(S(=O)(=O)N2CCN(Cc3ccccc3)CC2)c1
CCOc1ccc(OCCNC(=O)c2cc(C3CC3)nc3c2cnn3C(C)C)cc1
Cc1ccc(C(=O)N/C(=C/c2ccc(C(C)C)cc2)C(=O)NCCCN2CCOCC2)cc1
O=C(CC(F)(F)F)N1C[C@@H]2[C@H](c3ccccc31)[C@@H](CO)N2CC1CCOCC1
COCC(=O)N(C)C[C@H]1Oc2cc(C#CCN(C)C)ccc2S(=O)(=O)N([C@@H](C)CO)C[C@H]1C
